Our source for the outcome values is PubChem BioAssay (EPA / NIEHS).

Molecules are shown by their SMILES. Calls of active or inactive are those of the source. How the source made its calls: active means hit-call score of the fitted dose curve at least 0.9, where 1 is the maximum; inactive means score below 0.9.

The nature of the assay: ATG_PBREM_CIS: Attagene CIS-FACTORIAL HepG2 Assay for human Phenobarbital-responsive Enhancer Module (PBREM) (AID 2282955). Particulars: HepG2 PBREM cis-reporter, Attagene multiplexed transcription; actives raise or lower the signal. A digest of the protocol:
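Readout: reporter mRNA, fluorescent RT-PCR fragments separated by capillary electrophoresis. System: HepG2 transiently transfected with cis-regulated reporter units. Exposure: 24 h. Analysis: bidirectional, DMSO baseline.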
Turning to `COP(=S)(OC)Oc1c(Cl)cc(C)cc1Cl`, the outcome was inactive. For `O=Cc1cccc(Oc2ccccc2)c1` the value was “inactive”. Next, `COP(=S)(OC)Oc1ccc(S(=O)(=O)N(C)C)cc1`: “inactive”; `CCCCCCCCc1ccc(O)cc1`: “inactive”.

For the compound `CC(=O)C(Cl)C(=O)N(C)C` (stereo not given), the outcome was inactive. Turning to `O=CC=O`, the result was inactive. Consider `O=c1[nH]c(=O)[nH]c(=O)[nH]1`, for which the outcome was inactive. Next, `CC(=O)c1cc(C(C)(C)C)cc2c1CCC2(C)C`: “inactive”; `CCc1ccccc1N`: “inactive”.

Consider `ClCc1ccccn1`, for which the result was inactive. Next, `O=C/C=C/c1ccccc1`: “inactive”; `ClCC(Cl)CCl`: “inactive”; `COc1cc(OC)nc(NC(=O)NS(=O)(=O)c2ncccc2C(=O)N(C)C)n1`: “inactive”. In the case of `ClC1=C(Cl)[C@]2(Cl)[C@H]3[C@H]([C@H]4C=C[C@H]3C4)[C@@]1(Cl)C2(Cl)Cl`, the result was inactive. As to `COP(=S)(OC)Oc1cc(Cl)c(Cl)cc1Cl`, the outcome was inactive. As for `C=CC#N`, the result was inactive. Take `O=S(=O)(c1ccc(Cl)cc1)c1ccc(Cl)cc1`: the result was inactive. Next, `CC(Br)C(=O)O` (stereo not given): “inactive”; `O=C(NCO)NCO`: “inactive”; `C=C(C)C#N`: “inactive”. With `COc1cccc(C=O)c1`, the outcome was inactive. `OCC(O)CCl` (stereo not given): the result was inactive. With `Cc1ccccc1C(=O)Nc1cccc(OC(C)C)c1`, the outcome was inactive. Regarding `CC(C)(c1ccc(OCC2CO2)cc1)c1ccc(OCC2CO2)cc1` (stereo not given), the result was inactive. Next, `Nc1ccc(N=Nc2ccc(-c3ccc(N=Nc4c(S(=O)(=O)O)cc5cc(S(=O)(=O)O)c(N=Nc6ccccc6)c(O)c5c4N)cc3)cc2)c(N)c1`: “inactive”.
